Measurements taken from PubChem BioAssay AID488802 (Broad Institute, 2010).
Results with a measured potency or affinity are listed apart. Active and inactive are the calls of the source. No rule for the calls is given here.

Assay: single-agent growth inhibition of C. albicans, dose response, counter-screen for antifungal drug resistance project, C. albicans CaCi-2, dry powder (AID 488802)
Conditions: C. albicans CaCi-2 (fluconazole-resistant clinical isolate) growth, no fluconazole, Alamar Blue, 48 h; series mostly up to 26 µM; activity change, negative = inhibition: at the top concentration

| SMILES | activity change, negative = inhibition |
| --- | --- |
| c1ccc(-c2n[nH]c3ccccc23)cc1 | 18.7% (inactive) |
| CCOC(=O)c1c2ccccc2nn1Cc1ccc(Cl)cc1 | -15.6% (inactive) |
| COC(=O)Cn1nc(-c2ccccc2)c2cc(Cl)ccc21 | 4.23% (inactive) |
| CNC(=O)Cn1nc(-c2ccccc2)c2ccccc21 | -11.6% (inactive) |
| O=C(c1ccc(Cl)cc1)N1CCN(c2ccccn2)CC1 | -37.2% (inactive) |
| COC(=O)Cn1nc(-c2ccc(C)cc2)c2ccccc21 | -30.7% (inactive) |
| O=C(c1ccccc1)N1CCN(c2ccnc3cc(Cl)ccc23)CC1 | -30.1% (inactive) |
| O=C(c1cccs1)N1CCN(c2ccnc3cc(Cl)ccc23)CC1 | -9.52% [at 12 µM] (inactive) |
| O=S(=O)(c1ccc(Cl)cc1)N1CCN(c2ccnc3cc(Cl)ccc23)CC1 | -32.2% (inactive) |
| O=C(Cn1nc(C(=O)N2CCCCC2)c2ccccc21)N1CCOCC1 | 28.7% (inactive) |
| O=C(O)c1c2ccccc2nn1Cc1ccc(Cl)cc1 | -17.9% (inactive) |
| COC(=O)Cn1nc(-c2ccc(Cl)cc2)c2ccccc21 | -11.2% (inactive) |
| O=C(O)c1nn(Cc2ccc(Cl)cc2)c2ccccc12 | -23.6% (inactive) |
| O=C(Cn1c2ccccc2c2nc3n(c(=O)c21)CCCS3)c1ccc(F)cc1 | 6.11% (inactive) |
| O=C(c1ccc(Cl)cc1)N1CCN(c2ccc(Cl)cc2)CC1 | -1.08% (inactive) |
| CCCCNC(=O)N1CCN(c2ccnc3cc(Cl)ccc23)CC1 | -7.56% (inactive) |
| O=C(c1ccc(Cl)cc1)N1CCN(c2cc(C(F)(F)F)nc3ccccc23)CC1 | -13.8% (inactive) |
| COc1ccc(OC)c2c(C)cc(N3CCN(C(=O)c4ccc(Cl)cc4)CC3)nc12 | -9.23% (inactive) |
| COC(=O)Cn1nc(-c2ccccc2)c2ccccc21 | -40.4% (inactive) |
| O=C(C1CC1)N1CCN(c2ccnc3cc(Cl)ccc23)CC1 | -23.3% (inactive) |
